Records with an inconclusive call do not appear. A number with no mark means an inactive call. The source made the active and inactive calls. Calls follow the shape of the dose curve; as a rule, active = well fitted inhibition curve with a large enough effect; inconclusive = small, poorly fitted or top-dose-only effect; inactive = flat fitted curve, though single readings scatter.
% is scaled to controls: 0 for no effect and ±100 for the full control effect.

The test in a line: P-glycoprotein substrates identified in KB-8-5-11 adenocarcinoma cell line, qHTS therapeutic library screen (AID 1346987). Also: nearly all actives have a fitted effect of over 65% in size. To be noted: KB-8-5-11 (P-gp overexpressing) viability, CellTiter-Glo, 72 h; series mostly up to 44.5 µM; activity change, negative = cytotoxicity: at the top concentration. In outline: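 P-gp-mediated resistance screen: KB-8-5-11 cells treated 72 h with compounds in dose-response. CellTiter-Glo viability.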
`C=C1C[C@]23C[C@H]1CC[C@H]2[C@]1(C)CC[C@H](O)[C@@](C)(C(=O)O)[C@H]1[C@@H]3C(=O)O`: the “activity change, negative = cytotoxicity” value was -4.52%.
Consider `CCCC(=O)Nc1cccc(NC(=O)c2ccccc2Br)c1`, for which the “activity change, negative = cytotoxicity” value is -10.6%.
For the compound `CC12CC(c3ccoc3)OC(=O)C1CCC1(C)C2CCC(O)C1(C)O` (stereo not given), the “activity change, negative = cytotoxicity” value was -0.382%.
For the compound `C/C=C(\C)C(=O)OC1C2(O)CC3=C4CC(=O)OC(c5ccoc5)C4(C)CCC3C(C)(C2=O)C(C(OC(C)=O)C(=O)OC)C1(C)C` (stereo not given), the “activity change, negative = cytotoxicity” value was -6.33% [at 17.3 µM].
For the compound `C=C1C(=O)O[C@@H]2/C=C(\C)CC/C=C(\C(=O)O[C@@H]3O[C@H](CO)[C@@H](O)[C@H](O)[C@H]3O)CC[C@@H]12`, the “activity change, negative = cytotoxicity” value was -4.51% [at 17.3 µM].
For the compound `C/C=C1/C[N+](C)([O-])C2Cc3c([nH]c4ccccc34)C(=O)CC1C2C(=O)OC` (stereo not given), the outcome was inactive.
On the same count and under the same terms, the result for `COC(=O)CCC1(C)C(C(C)(C)O)C(O)CC2(C)Oc3c(C)c4c(c(OC)c3CC21)C(=O)OC4` (stereo not given) reads “inactive [at 17.3 µM]”.
In the case of `COc1cn(-c2ccc(-n3cccn3)cc2F)nc(-c2ccnn2-c2ccccc2)c1=O`, the “activity change, negative = cytotoxicity” value was -12.7%.
For the compound `O=C(O[C@H]1[C@H](Oc2ccc(O)cc2CO)O[C@H](CO)[C@@H](O)[C@@H]1O)c1ccccc1`, the “outcome” value is “inactive [at 17.3 µM]”.
As for `CC(C)/C=C1/NC(=O)C(C(C)C)n2c1nc1c(O)cccc1c2=O` (stereo not given), the “activity change, negative = cytotoxicity” value was -0.929%.
Turning to `CC(=O)O[C@@H]1[C@H](O[C@@H]2OC[C@](O)(CO)[C@H]2O)[C@@H](O[C@@H]2O[C@@H](C)[C@H](O)[C@@H](O[C@@H]3O[C@H](CO)[C@@H](O)[C@H](O)[C@H]3O)[C@H]2O)[C@H](OC(=O)[C@]23CCC(C)(C)C[C@H]2C2=CCC4[C@@]5(C)C[C@H](O)[C@H](O[C@@H]6O[C@H](C(=O)O)[C@@H](O)[C@H](O)[C@H]6O)[C@@](C)(C(=O)O)C5CC[C@@]4(C)[C@]2(C)CC3)O[C@@H]1C` (stereo not given in full), the outcome was “inactive [at 9.29 µM]”.
Consider `CC(=O)O[C@@H]1C[C@@H](C)[C@](O)(CCC2=CC(=O)OC2)[C@@]2(C)CCCC(C)(C)C12` (stereo not given in full), for which the “activity change, negative = cytotoxicity” value was 4.09%.
As to `COc1c(O[C@@H]2O[C@H](CO)[C@@H](O)[C@H](O)[C@H]2O)c(CCC(=O)O)cc2ccoc12`, the outcome was inactive.
On to `COc1ccc(Oc2c(Cl)cnn(C3c4ccccc4-c4ccccc43)c2=O)cc1`, for which the “activity change, negative = cytotoxicity” value is -17.4%.
In the case of `O=C(/C=C/c1ccc(O)cc1)O[C@@H]1C[C@@](O)(C(=O)O)C[C@@H](O)[C@@H]1O`, the call was inactive.
Turning to `Cc1nc2cc(-c3cc(F)cc(C#N)c3)ccc2s1`, the “activity change, negative = cytotoxicity” value is -3.95%.
`C[C@@H]1C[C@@H](O)[C@@]2(CO)C(CO)=CCC[C@@H]2[C@@]12C[C@@H](c1ccoc1)OC2=O`: the outcome was inactive.
Take `COc1cc(Nc2nc3c(s2)CCCC3c2ccccc2)ccc1-n1cnc(C)c1` (stereo not given): the activity change, negative = cytotoxicity is -10.2% [at 9.29 µM].
Take `COc1cc(O)cc2c1C(=O)OC(C)C2` (stereo not given): the result was inactive.
`Cc1cc(C)c2nc(-c3ccccn3)cc(C(=O)Nc3ccc(S(=O)(=O)Nc4onc(C)c4C)cc3)c2c1`: the “activity change, negative = cytotoxicity” value is 3.65%.
For the compound `O=C(/C=C/c1ccc(O)cc1)OCC1OC(O)C(OC2OC(CO)C(O)C(O)C2O)C(O)C1O` (stereo not given), the “activity change, negative = cytotoxicity” value was 6.71% [at 17.3 µM].
Turning to `CC1CCC2(C(=O)O)CCC3(C)C(=CCC4C5(C)CCC(O)C(C)(C(=O)O)C5CCC43C)C2C1(C)O` (stereo not given), the “outcome” value is “inactive [at 17.3 µM]”.
As to `COC1CC(O[C@H]2CC[C@@]3(C)C(=CC[C@]4(O)C3[C@H](O)[C@@H](O)[C@]3(C)[C@@H]([C@H](C)O)CC[C@@]34O)C2)OC(C)C1OC1CC(OC)C(OC2CC(OC)C(OC3OC(C)C(OC4OC(CO)C(O)C(O)C4O)C(OC)C3O)C(C)O2)C(C)O1` (stereo not given in full), the activity change, negative = cytotoxicity was 0.732% [at 9.29 µM].
Regarding `CCNC(=O)OC1CCN(c2nncc3cc(OC)c(OC)cc23)CC1`, the “activity change, negative = cytotoxicity” value was -4.01%.
For `COc1cccc(C(=O)NCCNc2nc3cc(C)cc(C)c3cc2C#N)c1`, the “activity change, negative = cytotoxicity” value is -23.7%.
As for `COC(=O)Cn1nc(-c2cccc(OC)c2)c2ccccc21`, the compound was classed as inactive.
For the compound `C[C@@H]1CC2OC(=O)C3=C2C(CCC3O)[C@@]12C[C@@H](c1ccoc1)OC2=O` (stereo not given in full), the outcome was inactive.
For `CC1(C)CC[C@]2(C(=O)O)CC[C@]3(C)C(=CCC4[C@@]5(C)C(=O)C[C@H](O)[C@@](C)(CO)C5CC[C@]43C)[C@@H]2C1` (stereo not given in full), the “activity change, negative = cytotoxicity” value is -0.0343% [at 17.3 µM].
For `O=C(O)C[C@H]1CCC(=O)[C@@H]1C/C=C\CCO`, the “activity change, negative = cytotoxicity” value is 1.97%.
Still for that read-out and setting: the result for `CC1CCC2(C)CCC3(C)C(=CCC4C5(C)CCC(O)C(C)(C(=O)O)C5CCC43C)C2C1C` (stereo not given) reads 7.94% [at 17.3 µM]; that for `CC(=O)OC(C)C(C)(O)C(=O)O[C@@H]1CC[C@]2(C)CC(=O)C(=C(C)C)C[C@H]2[C@]1(C)OC(C)=O` (stereo not given in full), -3.36% [at 17.3 µM].
Regarding `CN1CCN(C(=O)c2cc3cc(Cl)ccc3[nH]2)CC1`, the outcome was inactive.
As for `COC(=O)C1=CO[C@@H](O[C@@H]2O[C@H](CO)[C@@H](O)[C@H](O)[C@H]2O)[C@@H]2[C@@H](C(=O)O)CC[C@H]12`, the “activity change, negative = cytotoxicity” value is -3.15% [at 17.3 µM].
Regarding `CC/C=C\CC1C(CC(=O)O)CCC1OC1OC(CO)C(O)C(O)C1O` (stereo not given), the compound was classed as inactive.
Turning to `C=C(C(=O)O)[C@@H]1CC[C@H](C)[C@@H]2CC(=O)C(C)=C2C1`, the outcome was inactive.
Turning to `CCC[C@H](N[C@@H](C)C(=O)N1[C@H](C(=O)O)C[C@@H]2CCCC[C@@H]21)C(=O)O`, the “activity change, negative = cytotoxicity” value was -6.94%.
With `O=C(/C=C/c1ccc(O)cc1)O[C@H]1[C@H](OC2CCCCC2O)O[C@H](CO)[C@@H](O)[C@@H]1O` (stereo not given in full), the “activity change, negative = cytotoxicity” value is 0.679% [at 17.3 µM].
In the case of `C=C1C(O)CC2C(C(=O)O)=COC(OC3OC(CO)C(O)C(O)C3OC(=O)/C=C\c3ccc(O)cc3)C12` (stereo not given), the “outcome” value is “inactive [at 17.3 µM]”.
As to `COC(=O)C(Cc1ccccc1)NC(=O)c1ccccc1` (stereo not given), the compound was classed as inactive.
As for `Cc1cc(Cn2cnc3c2CC(C(=O)O)N(C(=O)C(c2ccccc2)c2ccccc2)C3)ccc1N(C)C` (stereo not given), the “activity change, negative = cytotoxicity” value was 7.83%.
